Compound activity deposited in PubChem BioAssay by several laboratories.
Shown are actives, neighbours in structure and some others; about 3% of the full set was active somewhere.
IEC-6 tox: cytotoxicity in IEC-6 intestinal epithelial cells, primary screen, cytotoxicity control for KLF5 inhibitor project, cell-based, luminescence; IEC-6 cytotoxicity, luminescence viability; inhibition, % at 5 µM; 290,000 tested, 0.78% active; in the data active means inhibition above about 22%;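 further: 0% = plate median of test compound wells and 100% = cytotoxic reference compound wells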
KLF5 inh: KLF5 expression inhibitors, primary screen, DLD-1 cells, luminescence; DLD-1 KLF5 promoter-luciferase reporter; inhibition, % at 5 µM; 290,000 tested, 0.23% active;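 active means inhibition above a per-plate limit of that plate's mean compound inhibition plus 3 SD, cut at about 60% in these data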;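 further: 0% = DMSO wells and 100% = LY294002 at 200 µM; higher means less KLF5 promoter-driven luciferase light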
CSC inhib: cancer stem cell viability inhibitors, primary screen, luminescence. AID 2717, 2010. cancer stem cell-like cells viability. 300,000 tested, 1.1% active. inhibition, % at 7.5 µM; in the data active means inhibition above about 75%; inconclusive means no clear call, values can overlap the other calls; tested in HMLE shEcad cells
aSyn UTR inh: MLPCN primary screen, SNCA 5' untranslated region; alpha-synuclein 5'UTR reporter, inhibitor activity; inhibition, % (tested at 7.5 µM); 300,000 tested, 0.82% active; in the data active means inhibition above about 60%; inconclusive means no clear call, values can overlap the other calls;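 further: H4 neuroglioblastoma cells stably carrying SNCA 5'UTR luciferase fusion; 0% = DMSO wells and 100% = positive control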
SKKanGAS inh: S. pyogenes SKKanGAS growth inhibitors in kanamycin, primary screen, streptokinase expression inhibitor project, SKKanGAS strain, BacTiter-Glo luminescence; inhibition, % at 7.5 µM; 300,000 tested, 1.3% active; 6 h;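 active means mean replicate score, as percent of positive control median, at least 50; inconclusive means mean below 50 but one replicate at or above 50; inactive means mean and every replicate below 50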;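 further: strain carries kanamycin resistance gene driven by streptokinase promoter and grows in 40 µg/ml kanamycin; loss of luminescence reflects streptokinase promoter inhibition or plain growth inhibition; 0% = median of DMSO wells and 100% = positive control at its reference dose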
Active calls of the source: *.

What do the screens show for `FC(F)(F)c1ccccc1/C=N/n1c(COc2ccccc2)n[nH]c1=S`?
IEC-6 tox: 5; KLF5 inh: -1; CSC inhib: -6; aSyn UTR inh: 18; SKKanGAS inh: 8

Results for CN(C(=O)CN1C(=O)C2C3CC(C(Br)C3Br)C2C1=O)C1CCCCC1 (centres undefined) ?
IEC-6 tox: -4; KLF5 inh: -14; CSC inhib: -3; aSyn UTR inh: 20; SKKanGAS inh: -2

How did O=C(NC1CCCCC1)c1cc(N2C(=O)CCC2=O)ccc1Cl do in these assays?
IEC-6 tox: 4; KLF5 inh: -5; aSyn UTR inh: 2; SKKanGAS inh: -2

Results for O=C(NCc1ccco1)C(=O)NCC1OCCCN1S(=O)(=O)c1ccccc1 (centres undefined) ?
IEC-6 tox: -1; KLF5 inh: -17; CSC inhib: -11; aSyn UTR inh: 4; SKKanGAS inh: -13

How did Cc1cc(SCC(=O)N/N=C/c2ccc(O)cc2O)nc2ccccc12 do in these assays?
IEC-6 tox: 19; KLF5 inh: 42; CSC inhib: 133*; aSyn UTR inh: inconclusive; SKKanGAS inh: 21

What do the screens show for `Cc1ccc(-n2c(C)nnc2SCC(=O)N(C)c2c(N)n(Cc3ccccc3)c(=O)[nH]c2=O)cc1`?
CSC inhib: 8

Results for C/C(=N\NC(=O)c1ccc(Cl)c(Cl)c1)c1ccc(Br)s1 ?
IEC-6 tox: -8; KLF5 inh: 21; CSC inhib: -10; aSyn UTR inh: 91*; SKKanGAS inh: 88*

How did O=C(Nc1ncccc1O)C1CCN(S(=O)(=O)c2ccc3ccccc3c2)CC1 do in these assays?
CSC inhib: 0; aSyn UTR inh: 12; SKKanGAS inh: -1

How did Cc1ccc(/C=C/C(=O)c2cc(Br)ccc2OC(=O)c2ccco2)cc1 do in these assays?
IEC-6 tox: -4; KLF5 inh: -36; CSC inhib: 93*; aSyn UTR inh: -94; SKKanGAS inh: 19

How did Cc1cc(C2=NNC(=NC3CC3)SC2)c(C)n1-c1ccccc1F do in these assays?
IEC-6 tox: 6; KLF5 inh: -16; CSC inhib: 10; aSyn UTR inh: 99*; SKKanGAS inh: 6

Results for OCc1ccc2c(c1)c(-c1ccc3c(c1)OCCO3)c(-c1ccccc1)n2-c1ccccc1 ?
CSC inhib: 92*

How did COc1cccc(/C=C/c2nc(C#N)c(NCC(C)C)o2)c1 do in these assays?
IEC-6 tox: 7; KLF5 inh: 22; CSC inhib: 128*; aSyn UTR inh: 10; SKKanGAS inh: 5

How did CCOC(=O)c1c(-c2ccc(OC)cc2)csc1/N=C/C1=C(O)CCCC1=O do in these assays?
IEC-6 tox: -7; KLF5 inh: 15; CSC inhib: 6; SKKanGAS inh: 57*

How did COc1ccccc1-c1cc(C(F)(F)F)nc(S(C)(=O)=O)n1 do in these assays?
IEC-6 tox: 8; KLF5 inh: 5; CSC inhib: 85*; aSyn UTR inh: -27; SKKanGAS inh: -7

How did CC(=O)NC[C@H]1CN(c2ccc(N3CCOCC3)c(F)c2)C(=O)O1 do in these assays?
IEC-6 tox: 16; KLF5 inh: -11; CSC inhib: -2; aSyn UTR inh: -44; SKKanGAS inh: 107*

What do the screens show for `CCc1ccc(Nc2n[n+](-c3ccccc3)c(-c3c(Cl)cccc3Cl)s2)cc1`?
IEC-6 tox: -2; KLF5 inh: -18; CSC inhib: 109*; aSyn UTR inh: 10; SKKanGAS inh: 88*

How did NS(=O)(=O)c1ccc(CCNC(=O)c2cccc([N+](=O)[O-])c2)cc1 do in these assays?
IEC-6 tox: 0; KLF5 inh: -24; CSC inhib: -3; aSyn UTR inh: -2; SKKanGAS inh: 4

What do the screens show for `COc1ccccc1NS(=O)(=O)c1ccc(C)c(NC(=O)c2c(C)noc2C)c1`?
CSC inhib: -9

Results for O=Nc1c(O)n(Cc2ccc(Cl)cc2Cl)c2ccccc12 ?
IEC-6 tox: 3; KLF5 inh: -28; CSC inhib: 113*; aSyn UTR inh: 0; SKKanGAS inh: 12

Results for CCCC(NCC(O)COc1ccc(-c2ccccc2)cc1)c1ccccc1 (centres undefined) ?
IEC-6 tox: 14; KLF5 inh: -8; aSyn UTR inh: 83*; SKKanGAS inh: 3

How did Fc1ccc(Oc2nc(-c3ccccn3)nc3ccccc23)cc1 do in these assays?
IEC-6 tox: 5; KLF5 inh: -80; CSC inhib: -7; aSyn UTR inh: -95; SKKanGAS inh: 42

What do the screens show for `CC1CCN(C(=O)c2ccc3c(c2)NC(=O)/C(=C/c2ccccc2)S3)CC1`?
IEC-6 tox: 3; KLF5 inh: -12; CSC inhib: 65; aSyn UTR inh: -29; SKKanGAS inh: 76*

How did Nc1nc2ccccc2n1/N=C/c1ccc([N+](=O)[O-])s1 do in these assays?
IEC-6 tox: -6; KLF5 inh: 5; CSC inhib: 5; aSyn UTR inh: 83*; SKKanGAS inh: 19

How did Cc1ccccc1NC(=O)CSc1nc2c(c(-c3ccco3)c1C#N)CCCC2 do in these assays?
IEC-6 tox: -1; KLF5 inh: -13; CSC inhib: -9; aSyn UTR inh: 7; SKKanGAS inh: 7

Results for O=C1NC(=Nc2cccc(Cl)c2)SC1Cc1cccc(Cl)c1Cl (centres undefined) ?
IEC-6 tox: 0; KLF5 inh: 7; CSC inhib: 29; aSyn UTR inh: 18; SKKanGAS inh: 19

Results for Cc1cccc(C(=O)N[C@H](C(=O)Nc2ncc(C)s2)C(C)C)c1 ?
IEC-6 tox: -2; KLF5 inh: 42; CSC inhib: 79*; aSyn UTR inh: -7; SKKanGAS inh: 31

What do the screens show for `O=C(NCCc1c[nH]c2ccccc12)C(=O)Nc1ccccc1`?
IEC-6 tox: 1; KLF5 inh: -32; CSC inhib: 81*; aSyn UTR inh: -65; SKKanGAS inh: -10

What do the screens show for `CC(C)(C)c1csc(NNC(=O)c2ccc(Cl)cc2)n1`?
IEC-6 tox: 4; KLF5 inh: -56; CSC inhib: 40; aSyn UTR inh: -34; SKKanGAS inh: 90*

What do the screens show for `CCN(CC)S(=O)(=O)c1ccc(N/N=C(\C)c2ccncc2)nc1`?
IEC-6 tox: -2; KLF5 inh: 16; CSC inhib: 40; aSyn UTR inh: 15; SKKanGAS inh: -5

Results for S=c1[nH]cnc2scc(-c3ccc(Cl)cc3)c12 ?
IEC-6 tox: 2; KLF5 inh: 2; CSC inhib: 47; aSyn UTR inh: 20; SKKanGAS inh: 76*

Results for COc1ccc(CCN=C(N)C(C)c2ccccc2)cc1OC (centres undefined) ?
IEC-6 tox: -9; KLF5 inh: -13; CSC inhib: -11; aSyn UTR inh: 18; SKKanGAS inh: -11

Results for O=C(/C=C/c1ccco1)Nc1nc(-c2ccccn2)cs1 ?
IEC-6 tox: 6; KLF5 inh: -49; CSC inhib: -12; aSyn UTR inh: -79; SKKanGAS inh: 55*

How did COc1cccc(/C=N/NC(=O)C(=O)N/N=C/c2cccc(OC)c2O)c1O do in these assays?
IEC-6 tox: 4; KLF5 inh: -5

Results for CC1CCN(S(=O)(=O)c2ccc(N/N=C(/C#N)C(N)=O)cc2)CC1 ?
IEC-6 tox: 11; KLF5 inh: -22; CSC inhib: 3; aSyn UTR inh: 2; SKKanGAS inh: -22
